The campaign covered roughly 5,500 compounds. About 2,000 (36%) were called active. Roughly 18% stayed inconclusive and do not appear here. The list shows a part of the results. Unmarked numbers belong to inactive results. Cut-off read from the data, not from the text of the source: active = normalized growth mostly below about 0.91 (no sharp cut-off); inconclusive = no clear call, values can overlap the other calls; inactive = mostly above about 0.92.
Experiment: chemical genetic growth profiling, strain panel (AID 1159580);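 note: tested at 20 µM; growth read once vehicle control cultures reached saturation at 30 °C; 1 = growth at the plate median or of vehicle wells; lower values mean less growth of the strain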
Settings: growth OD
[1] = S. cerevisiae deletion strains, locus YAL013W, strain DEP1, active compounds read low
[2] = S. cerevisiae deletion strains, locus YBR229C, strain ROT2, active compounds read low
[3] = S. cerevisiae deletion strains, locus YDL101C, strain DUN1, active compounds read low
[4] = S. cerevisiae deletion strains, locus YDL134C, strain PPH21, active compounds read low
[5] = S. cerevisiae deletion strains, locus YDR150W, strain NUM1, active compounds read low
[6] = S. cerevisiae deletion strains, locus YEL061C, strain CIN8, active compounds read low
[7] = S. cerevisiae deletion strains, locus YGR078C, strain PAC10, active compounds read low
[8] = S. cerevisiae deletion strains, locus YGR229C, strain SMI1, active compounds read low
[9] = S. cerevisiae deletion strains, locus YHR030C, strain SLT2, active compounds read low
[10] = S. cerevisiae deletion strains, locus YJR043C, strain POL32, active compounds read low
[11] = S. cerevisiae deletion strains, locus YJR075W, strain HOC1, active compounds read low
[12] = S. cerevisiae deletion strains, locus YKL190W, strain CNB1, active compounds read low
[13] = S. cerevisiae deletion strains, locus YLR039C, strain RIC1, active compounds read low
[14] = S. cerevisiae deletion strains, locus YLR262C, strain YPT6, active compounds read low
[15] = S. cerevisiae deletion strains, locus YMR263W, strain SAP30, active compounds read low
[16] = S. cerevisiae deletion strains, locus YNL153C, strain GIM3, active compounds read low
[17] = S. cerevisiae deletion strains, locus YNL322C, strain KRE1, active compounds read low
[18] = S. cerevisiae deletion strains, locus YOL006C, strain TOP1, active compounds read low
[19] = S. cerevisiae deletion strains, locus YPL055C, strain LGE1, active compounds read low
[20] = S. cerevisiae deletion strains, locus YPL241C, strain CIN2, active compounds read low
[21] = S. cerevisiae strains, strain wild type, active compounds read low

NC[C@@H]1CC[C@@H](N)[C@@H](O[C@H]2[C@H](O)[C@@H](O[C@H]3O[C@H](CO)[C@@H](O)[C@H](N)[C@H]3O)[C@H](N)C[C@@H]2N)O1
normalized growth [1]: 0.987 | normalized growth (S. cerevisiae deletion strains, locus YBR021W, strain FUR4, active compounds read low): 1.06 | normalized growth [2]: 0.959 | normalized growth (S. cerevisiae deletion strains, locus YCL029C, strain bik1, active compounds read low): 0.985 | normalized growth (S. cerevisiae deletion strains, locus YDL035C, strain GPR1, active compounds read low): 0.995 | normalized growth (S. cerevisiae deletion strains, locus YDL074C, strain BRE1, active compounds read low): 0.983 | normalized growth [3]: 0.952 | normalized growth [4]: 0.993 | normalized growth (S. cerevisiae deletion strains, locus YDL185W, strain tfp1, active compounds read low): 0.984 | normalized growth (S. cerevisiae deletion strains, locus YDL192W, strain arf1, active compounds read low): 0.993 | normalized growth (S. cerevisiae deletion strains, locus YDR101C, strain arx1, active compounds read low): 1 | normalized growth [5]: 0.986 | normalized growth (S. cerevisiae deletion strains, locus YDR162C, strain NBP2, active compounds read low): 0.967 | normalized growth (S. cerevisiae deletion strains, locus YDR318W, strain mcm21, active compounds read low): 1.01 | normalized growth (S. cerevisiae deletion strains, locus YDR388W, active compounds read low): 1 | normalized growth (S. cerevisiae deletion strains, locus YDR502C, strain sam2, active compounds read low): 1 | normalized growth [6]: 0.987 | normalized growth (S. cerevisiae deletion strains, locus YER110C, active compounds read low): 0.996 | normalized growth (S. cerevisiae deletion strains, locus YER155C, strain BEM2, active compounds read low): 1 | normalized growth (S. cerevisiae deletion strains, locus YER167W, strain BCK2, active compounds read low): 0.98 | normalized growth (S. cerevisiae deletion strains, locus YGL078C, strain dbp3, active compounds read low): 0.994 | normalized growth (S. cerevisiae deletion strains, locus YGL086W, strain mad1, active compounds read low): 0.995 | normalized growth (S. cerevisiae deletion strains, locus YGL248W, strain PDE1, active compounds read low): 0.978 | normalized growth [7]: 0.986 | normalized growth (S. cerevisiae deletion strains, locus YGR135W, strain pre9, active compounds read low): 0.982 | normalized growth [8]: 1.01 | normalized growth (S. cerevisiae deletion strains, locus YGR252W, strain gcn5, active compounds read low): 1.02 | normalized growth [9]: 0.995 | normalized growth (S. cerevisiae deletion strains, locus YHR079C, strain IRE1 (second series), active compounds read low): 1 | normalized growth (S. cerevisiae deletion strains, locus YHR094C, strain hxt1, active compounds read low): 1 | normalized growth (S. cerevisiae deletion strains, locus YHR129C, strain ARP1, active compounds read low): 0.992 | normalized growth (S. cerevisiae deletion strains, locus YHR200W, strain rpn10, active compounds read low): 0.988 | normalized growth (S. cerevisiae deletion strains, locus YIL066C, strain RNR3, active compounds read low): 0.995 | normalized growth (S. cerevisiae deletion strains, locus YIL073C, strain SPO22, active compounds read low): 0.971 | normalized growth (S. cerevisiae deletion strains, locus YIL125W, strain kgd1, active compounds read low): 0.993 | normalized growth (S. cerevisiae deletion strains, locus YIR030C, strain dcg1, active compounds read low): 0.985 | normalized growth (S. cerevisiae deletion strains, locus YJL095W, strain BCK1, active compounds read low): 0.984 | normalized growth (S. cerevisiae deletion strains, locus YJL134W, strain LCB3, active compounds read low): 0.978 | normalized growth (S. cerevisiae deletion strains, locus YJL168C, strain set2, active compounds read low): 0.995 | normalized growth (S. cerevisiae deletion strains, locus YJL187C, strain SWE1 (second series), active compounds read low): 0.977 | normalized growth [10]: 1.01 | normalized growth [11]: 0.996 | normalized growth (S. cerevisiae deletion strains, locus YKL009W, strain mrt4, active compounds read low): 0.974 | normalized growth (S. cerevisiae deletion strains, locus YKL068W, active compounds read low): 0.996 | normalized growth (S. cerevisiae deletion strains, locus YKL085W, strain MDH1 (second series), active compounds read low): 0.983 | normalized growth (S. cerevisiae deletion strains, locus YKL085W, strain MDH1, active compounds read low): 0.983 | normalized growth [12]: 1 | normalized growth (S. cerevisiae deletion strains, locus YKR001C, strain vps1, active compounds read low): 0.994 | normalized growth [13]: 0.938 | normalized growth (S. cerevisiae deletion strains, locus YLR058C, strain SHM2, active compounds read low): 0.974 | normalized growth (S. cerevisiae deletion strains, locus YLR102C, strain apc9, active compounds read low): 0.993 | normalized growth [14]: 0.9 | normalized growth (S. cerevisiae deletion strains, locus YLR268W, strain sec22, active compounds read low): 0.986 | normalized growth (S. cerevisiae deletion strains, locus YLR330W, strain CHS5, active compounds read low): 0.981 | normalized growth (S. cerevisiae deletion strains, locus YLR342W, strain FKS1 (second series), active compounds read low): 1.01 | normalized growth (S. cerevisiae deletion strains, locus YLR371W, strain rom2, active compounds read low): 1 | normalized growth (S. cerevisiae deletion strains, locus YLR418C, strain cdc73, active compounds read low): 0.968 | normalized growth (S. cerevisiae deletion strains, locus YML016C, strain PPZ1, active compounds read low): 0.981 | normalized growth (S. cerevisiae deletion strains, locus YML032C, strain rad52, active compounds read low): 1 | normalized growth (S. cerevisiae deletion strains, locus YML124C, strain tub3, active compounds read low): 1.01 | normalized growth (S. cerevisiae deletion strains, locus YMR078C, strain ctf18, active compounds read low): 1 | normalized growth (S. cerevisiae deletion strains, locus YMR223W, strain ubp8, active compounds read low): 1.01 | normalized growth [15]: 0.983 | normalized growth (S. cerevisiae deletion strains, locus YMR307W, strain GAS1, active compounds read low): 1.13 | normalized growth (S. cerevisiae deletion strains, locus YNL067W, strain RPL9B, active compounds read low): 0.981 | normalized growth (S. cerevisiae deletion strains, locus YNL128W, strain TEP1, active compounds read low): 0.98 | normalized growth [16]: 0.991 | normalized growth (S. cerevisiae deletion strains, locus YNL233W, strain BNI4, active compounds read low): 0.994 | normalized growth (S. cerevisiae deletion strains, locus YNL250W, strain rad50, active compounds read low): 0.983 | normalized growth (S. cerevisiae deletion strains, locus YNL271C, strain bni1, active compounds read low): 1 | normalized growth (S. cerevisiae deletion strains, locus YNL298W, strain CLA4, active compounds read low): 1.01 | normalized growth (S. cerevisiae deletion strains, locus YNL307C, strain MCK1, active compounds read low): 0.997 | normalized growth [17]: 0.987 | normalized growth (S. cerevisiae deletion strains, locus YNR052C, strain pop2, active compounds read low): 0.953 | normalized growth [18]: 0.917 | normalized growth (S. cerevisiae deletion strains, locus YOL012C, strain htz1): 0.745 | normalized growth (S. cerevisiae deletion strains, locus YOL147C, strain pex11, active compounds read low): 1.01 | normalized growth (S. cerevisiae deletion strains, locus YOR061W, strain CKA2, active compounds read low): 0.95 | normalized growth (S. cerevisiae deletion strains, locus YOR069W, strain VPS5, active compounds read low): 0.996 | normalized growth (S. cerevisiae deletion strains, locus YOR136W, strain idh2, active compounds read low): 1 | normalized growth (S. cerevisiae deletion strains, locus YOR144C, strain elg1, active compounds read low): 1 | normalized growth (S. cerevisiae deletion strains, locus YOR184W, strain ser1, active compounds read low): 1.03 | normalized growth (S. cerevisiae deletion strains, locus YOR316C, strain cot1, active compounds read low): 0.985 | normalized growth [19]: 0.984 | normalized growth [20]: 0.991 | normalized growth (S. cerevisiae deletion strains, locus YPR119W, strain clb2, active compounds read low): 1 | normalized growth (S. cerevisiae deletion strains, locus YPR141C, strain kar3, active compounds read low): 0.966 | normalized growth (S. cerevisiae deletion strains, locus YPR163C, strain tif3, active compounds read low): 1.01 | normalized growth (S. cerevisiae deletion strains, locus YPR167C, strain met16, active compounds read low): 0.988 | normalized growth (S. cerevisiae deletion strains, strain wtn01, active compounds read low): 0.987 | normalized growth [21]: 0.992

N#Cc1c(N)oc(-c2ccco2)c1-c1ccco1
normalized growth [1]: 0.893 (active) | normalized growth [2]: 0.975 | normalized growth [3]: 0.968 | normalized growth [4]: 0.947 | normalized growth [5]: 0.937 | normalized growth [6]: 0.947 | normalized growth [7]: 0.948 | normalized growth [8]: 0.994 | normalized growth [9]: 0.415 (active) | normalized growth (S. cerevisiae deletion strains, locus YHR087W, strain rtc3, active compounds read low): 0.97 | normalized growth [10]: 0.943 | normalized growth [11]: 0.949 | normalized growth [12]: 0.992 | normalized growth [13]: 0.981 | normalized growth (S. cerevisiae deletion strains, locus YLR058C, strain SHM2 (second series), active compounds read low): 0.961 | normalized growth (S. cerevisiae deletion strains, locus YLR085C, strain ARP6, active compounds read low): 0.626 (active) | normalized growth [14]: 0.999 | normalized growth (S. cerevisiae deletion strains, locus YML094W, strain GIM5, active compounds read low): 0.875 | normalized growth (S. cerevisiae deletion strains, locus YMR219W, strain ESC1, active compounds read low): 0.969 | normalized growth [15]: 0.917 | normalized growth [16]: 0.987 | normalized growth (S. cerevisiae deletion strains, locus YNL298W, strain CLA4 (second series), active compounds read low): 0.888 | normalized growth [17]: 0.962 | normalized growth (S. cerevisiae deletion strains, locus YNR030W, strain Alg12, active compounds read low): 0.903 | normalized growth [18]: 0.913 | normalized growth [19]: 0.789 (active) | normalized growth [20]: 0.873 | normalized growth (S. cerevisiae deletion strains, locus YPR135W, strain CTF4, active compounds read low): 0.694 | normalized growth [21]: 0.984

From PubChem BioAssay AID1159580 (chemical genetic matrix, 2015)
